Laboratory results: PubChem BioAssay (Tox21)
“And” between values parts separate entries of the source, which are not always exact repeats. Equal entries are not always repeated. Results filed as inconclusive are left out. Entries that show only a call come without a potency. Some structures have more than one record in an assay (separate samples or runs), and their calls can disagree. The source made the active and inactive calls. The call rests on the fitted dose curve; in most records, active means well fitted curve in the direction sought with a large enough effect in the repeat runs; inconclusive means weak or mixed curves; inactive means no such curve, though single readings can be large; an effect the other way counts as inactive or inconclusive.

Assay: qHTS assay to identify small molecule antagonists of the estrogen related receptor signaling pathway with the pleiotropic PPARgamma coactivator (PGC) cell viability counter screen (AID 1224822)
Details: ERR/PGC reporter cell line viability counter screen; series mostly up to 46.1 µM
Summary of the method: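 PGC/ERR cells rested 6 h, then compound-treated 17.5 h at 37 C. CellTiter-Fluor added for 30 min at 37 C, viability measured by fluorescence intensity.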

| Structure (SMILES) | outcome |
| --- | --- |
| CC1=C(/C=C/C(C)=C/C=C/C(C)=C/C(=O)O)C(C)(C)CCC1 | inactive |
| COc1cc2c(c(OC)c1OC)-c1ccc(OC)c(=O)cc1[C@@H](NC(C)=O)CC2 | inactive |
| CCOC(=O)C(C)(C)Oc1ccc(Cl)cc1 | inactive |
| NC(=O)N1c2ccccc2C=Cc2ccccc21 | inactive |
| CCN(CC)CCOC(=O)c1ccc(N)cc1 | inactive |
| CC(=O)Oc1ccccc1C(=O)O | inactive |
| N[C@@H](Cc1c[nH]c2ccc(O)cc12)C(=O)O | inactive |
| COc1ccccc1O | inactive |
| C[C@]12CC[C@@H]3c4ccc(O)cc4CC[C@H]3[C@@H]1CCC2=O | inactive |
| C[C@]12CC[C@@H]3c4ccc(O)cc4C[C@@H](CCCCCCCCCS(=O)CCCC(F)(F)C(F)(F)F)[C@H]3[C@@H]1CC[C@@H]2O (some centres not stated) | inactive |

Assay: qHTS assay to identify small molecule agonists of the estrogen related receptor signaling pathway with the pleiotropic PPARgamma coactivator (PGC) (AID 1224823)
Details: ERR/PGC reporter cell line, luciferase agonist mode; series mostly up to 46.1 µM
Summary of the method: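 Cell-based luciferase assay in the NTP-supplied PGC/ERR line, 2,000 cells/well; 18 h compound exposure at 37 C, luminescence after One-Glo.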

| Structure (SMILES) | outcome |
| --- | --- |
| CCOC(=O)C(C)(C)Oc1ccc(Cl)cc1 | inactive |
| CCN(CC)CCOC(=O)c1ccc(N)cc1 | inactive |
| C[C@]12CC[C@@H]3c4ccc(O)cc4C[C@@H](CCCCCCCCCS(=O)CCCC(F)(F)C(F)(F)F)[C@H]3[C@@H]1CC[C@@H]2O (some centres not stated) | inactive |

Assay: qHTS assay to identify small molecule antagonists of the estrogen related receptor (ERR) signaling pathway from Tox21 library - cell viability counter screen (AID 1224834); further: nearly all actives have a fitted effect of over 30% in size; further: potency means the concentration at half of the fitted maximal effect
Details: ERR reporter cells viability, CellTiter-Fluor, 17.5 h; series mostly up to 92.4 µM
Summary of the method: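 ERR reporter cells, 2,000 per well, rested 6 h, then exposed to compound in DMSO for 17.5 hours at 37 C. Viability read as fluorescence after 30 min with CellTiter-Fluor.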

| Structure (SMILES) | Potency |
| --- | --- |
| NCCNc1cccc2ccccc12 | 68.5 µM (active) and inactive |
| CC(C)CC(C)CC(O)CC(C)C (configuration not stated) | inactive |
| CC1=C(/C=C/C(C)=C/C=C/C(C)=C/C(=O)O)C(C)(C)CCC1 | inactive |
| NC(N)=NC(N)=NCCc1ccccc1 | inactive |
| COc1cc2c(c(OC)c1OC)-c1ccc(OC)c(=O)cc1[C@@H](NC(C)=O)CC2 | inactive |
| CCOC(=O)C(C)(C)Oc1ccc(Cl)cc1 | inactive |
| Cc1cccc(C)c1O | inactive |
| NC(=O)N1c2ccccc2C=Cc2ccccc21 | inactive |
| C=CCOC(=O)CC(C)C | inactive |
| CCN(CC)CCOC(=O)c1ccc(N)cc1 | inactive |
| CC(=O)/C=C/C1=C(C)CCCC1(C)C | inactive |
| CC(=O)Oc1ccccc1C(=O)O | inactive |
| CC(=O)OC/C=C(C)/C=C/C=C(C)/C=C/C1=C(C)CCCC1(C)C | inactive |
| Nc1ccc(N=Nc2ccccc2)c(N)n1 | 48.8 µM (active) and 48.6 µM (active) and 21.1 µM (active) |
| O=C1CCCCCN1 | inactive |
| CN(C)Cc1cc(CN(C)C)c(O)c(CN(C)C)c1 | inactive |
| C/C=C/c1ccc(O)c(OC)c1 | inactive |
| CC(C)(C)CC(C)(C)c1ccc(O)c(-n2nc3ccccc3n2)c1 | inactive |
| N[C@@H](Cc1c[nH]c2ccc(O)cc12)C(=O)O | inactive |
| C1CNCCN1 | inactive |
| CC(C)=CCC/C(C)=C/CO | inactive |
| COc1ccccc1O | inactive |
| OC[C@@H](O)[C@@H](O)[C@H](O)[C@H](O)CO | inactive |
| C#C[C@]1(O)CC[C@H]2[C@@H]3CCc4cc(O)ccc4[C@H]3CC[C@@]21C | 27.1 µM (active) and 19.3 µM (active) and 8.41 µM (active) |
| NC(=O)c1ccc([N+](=O)[O-])cc1Cl | inactive |
| C[C@]12CC[C@@H]3c4ccc(O)cc4CC[C@H]3[C@@H]1CCC2=O | inactive |
| COc1ccccc1NC(=O)CC(C)=O | inactive |
| O=C1OC(c2ccc(O)cc2)(c2ccc(O)cc2)c2ccccc21 | inactive |
| C#C[C@]1(O)CC[C@H]2[C@@H]3CCC4=CC(=O)CC[C@@H]4[C@H]3CC[C@@]21CC | inactive and 54.5 µM (active) |
